PMK inhibit – blocks S. pneumoniae phosphomevalonate kinase. purified PMK, PK/LDH-coupled NADH absorbance 340 nm. inhibition, % at 10 µM. actives 0.49% (n = 65,000);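 active = top-ranked compounds by inhibition in the single 10 µM screen, taking a fixed number of the strongest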
DPM-DC inhibit – blocks S. pneumoniae diphosphomevalonate decarboxylase | purified DPM-DC, PK/LDH coupled NADH fluorescence | calls only at 10 µM | actives 0.49% (n = 65,000) | AID 556;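 active = the 320 compounds with the highest percent inhibition in the single-dose primary screen, excluding strongly autofluorescent ones, cut at about 32% in these data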;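 also: kinetic rate of NADH fluorescence loss reporting ADP formed by the decarboxylase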
NADH coupling – inhibition of NAD/NADH coupling enzymes, library profiling. coupled PK/LDH NADH assays, four targets. IC50, µM (top dose mostly 10 µM). actives 0.02% (n = 65,000);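 active = single-dose screening hits from any of four coupled enzyme assays that gave an IC50 when retested across doses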;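 also: the DPM-DC format reads NADH fluorescence rather than 340 nm absorbance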
Fluor 339 460 – intrinsic fluorescence of library compounds, ex339/em460 – biochemical, MLSMR library, data from DPM-DC assay, artefact control, profiling panel | compound autofluorescence, ex339/em460 nm, NADH buffer; hits give high values; 1 = no-compound wells, NADH background | fluorescence fold increase at 10 µM | actives 5.5% (n = 65,000);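 active = at 10 µM, mean starting fluorescence two-fold or more over control wells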;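 also: signal is the first read of a kinetic run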
MK inhibit – inhibitors of Streptococcus pneumoniae mevalonate kinase. inhibition, % at 10 µM. actives 0.48% (n = 65,000). purified MK, PK/LDH-coupled NADH absorbance 340 nm;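 active = ranked among the strongest by inhibition in the single 10 µM screen, a fixed top-ranked set picked for dose follow-up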
A340 absorber – compound absorbs light at 340 nm. fold change at 10 µM. 65,000 tested, under 10 active. compound absorbance at 340 nm, fold over control;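 active = at 10 µM dose, initial 340 nm absorbance at least 2 fold that of control wells; inactive = change under 2 fold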;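 also: initial absorbance extrapolated from kinetic A340 decline of NADH oxidation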
Hits are given with their value; n = inactive; x = not tested or not shown; + = active, no number. Hits are enriched below; roughly 6.8% of the tested compounds scored in any of these assays.

SMILES	PMK inhibit	DPM-DC inhibit	NADH coupling	Fluor 339 460	MK inhibit	A340 absorber
CCOC(=O)CNC(=O)Nc1nnc(-c2ccc(OCC)cc2)o1	28	n	n	n	n	n
O=C1CCC(C(=O)NC2(C(=O)NC3CCCCC3)CCCCC2)N1 (configuration not stated)	n	n	n	n	n	n
C=CCn1c(SC2CCOC2=O)nc2scc(C3CC3)c2c1=O (configuration not stated)	n	n	n	n	n	n
O=C1c2ccc(-c3nc4ccccc4o3)cc2C(=O)N1Cc1cccnc1	n	x	n	2.1	n	n
CCOc1ccc(-n2c(-c3ccco3)n[nH]c2=S)cc1	n	n	n	n	60	n
COc1ccc(CNC(=O)C2COc3ccccc3O2)c(OC)c1 (configuration not stated)	n	n	n	n	n	n
CN(C)c1ccc(-c2nn3c(C4CCCCC4)nnc3s2)cc1	n	n	n	2.5	n	n
COc1ccc(-n2c(N)c(C(=O)NCc3ccco3)c3nc4ccccc4nc32)c(OC)c1	n	x	n	2.92	n	n
Cc1cccc(OCc2nc(C#N)c(NCCN(C)C)o2)c1	n	n	n	n	n	n
Cc1ccc(-c2noc(-c3cccs3)n2)cc1	n	n	n	n	n	n
Cc1cc(N2CCN(C3CCCC3)CC2)n2nc(C)c(-c3ccccc3)c2n1	n	+	n	n	n	n
Clc1ncn(C23CC4CC(CC(C4)C2)C3)n1	n	n	n	n	n	n
S=c1[nH]nc(-c2ccncc2)n1Cc1ccccc1	n	n	n	n	n	n
N#Cc1cc2c(=O)n3ccccc3nc2n(CCCn2ccnc2)c1=N	n	n	n	n	n	n
COc1cccc(CNCc2ccccn2)c1OC	n	n	n	n	53	n
CCc1nc(NCC2CCCO2)c(C#N)c2c1COC(C)(C)C2 (configuration not stated)	n	x	n	2.3	n	n
O=C(c1cc2c(=O)oc3ccccc3c2s1)N1CCN(c2ncccn2)CC1	n	n	n	n	n	n
CCCC(=O)Nc1ccc2oc(-c3cccnc3)nc2c1	n	x	n	2.8	n	n
CCCCn1c2nc3ccccc3nc2c2c(=O)n(CC(C)C)cnc21	n	x	n	n	n	n
CC(C)c1ccc(-c2nc3c([nH]2)c(=O)n(C)c(=O)n3C)cc1	n	+	n	2.5	n	n
COC(=O)c1cccc(NC(=O)c2ccc(S(=O)(=O)N3CCN(C)CC3)cc2)c1	n	n	n	n	n	n
CCN(CC)CCN(Cc1cc2cc(C)ccc2[nH]c1=O)C(=O)Nc1ccccc1OC	n	n	n	n	n	n
COc1ccc2c(-c3cccnc3)cc(=O)[nH]c2c1	n	n	n	2.13	n	n
Cc1cc(NCCCN2CCOCC2)n2nc(C)c(-c3ccc(F)cc3)c2n1	25.0	n	n	n	n	n
CN(C)C(=O)N1CCC(C(=O)NCc2cccs2)CC1	n	+	n	n	n	n
SMILES	PMK inhibit	DPM-DC inhibit	NADH coupling	Fluor 339 460	MK inhibit	A340 absorber
CCC(Sc1nccn1C)C(=O)Nc1cccc2ccccc12 (configuration not stated)	41	n	n	n	n	n
CCOCCCN1C(=O)CN(C2CCCCC2)C(=O)C1c1ccc(OC)c(OC)c1 (configuration not stated)	n	n	n	n	n	n
CCOC(=O)c1c(C)oc2ccc(O)c(CN3CCCCC3)c12	n	n	n	n	n	n
CCCN(CCC)c1nc(C)cc(C(C#N)c2nc3ccccc3o2)n1 (configuration not stated)	n	n	n	2.18	n	n
COC(=O)[C@H](CCSC)NC(=O)NCc1ccc(S(N)(=O)=O)cc1	n	n	n	n	n	n
N#Cc1nc(-c2ccccc2Cl)oc1NCC1CCCO1 (configuration not stated)	n	n	n	n	n	n
CC1(C)CNC(=O)C=C(c2ccccc2)C1	n	n	n	n	n	n
